Screens deposited in PubChem by National Center for Advancing Translational Sciences (NCATS).
This is a sample that favours compounds with a hit; in the whole collection about 2.4% have one here.
Cruzain noTriton – qHTS Assay for Promiscuous and Specific Inhibitors of Cruzain (without detergent); Cruzipain (Trypanosoma cruzi), P25779; purified cruzain, Z-FR-AMC fluorescence, no detergent; Potency, µM, inactives show max response, negative = inhibition, usual class: inhibitors; 200,000 tested, 2.3% active; AID 1476, 2009;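 note: plate controls were enzyme without inhibitor for no effect and buffer without enzyme for full effect; nearly all actives have a fitted effect of over 40% in size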
Target sequence (P25779 123-467 limits assumed): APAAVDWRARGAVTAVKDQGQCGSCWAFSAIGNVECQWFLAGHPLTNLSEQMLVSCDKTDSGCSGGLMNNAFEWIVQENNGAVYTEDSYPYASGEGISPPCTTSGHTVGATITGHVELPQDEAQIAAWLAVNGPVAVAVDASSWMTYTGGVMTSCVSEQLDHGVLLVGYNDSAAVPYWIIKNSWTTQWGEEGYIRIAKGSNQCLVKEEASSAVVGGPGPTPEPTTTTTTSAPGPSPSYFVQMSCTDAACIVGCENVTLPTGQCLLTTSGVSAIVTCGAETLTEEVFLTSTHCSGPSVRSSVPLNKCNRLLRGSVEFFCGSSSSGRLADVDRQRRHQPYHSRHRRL
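Detergent-free condition (0.00005% Triton X-100) in acetate buffer pH 5.5 with DTT. 1.5 nM enzyme and compound were pre-mixed 15 min, then 2 uM Z-FR-AMC substrate added; reaction progress from fluorescence change between first and third reads (60 s).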
Cruzain Triton – qHTS Assay for Promiscuous and Specific Inhibitors of Cruzain (with detergent) | purified cruzain, Z-FR-AMC fluorescence, 0.01% Triton | Potency, µM, for the others: max response, negative = inhibition, most hits filed as inhibitors | 200,000 tested, 0.43% active | AID 1478, 2009;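 note: plate controls were neutral wells for no effect and buffer without enzyme for full effect; nearly all actives have a fitted effect of over 40% in size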
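15 min RT preincubation of 1.5 nM cruzain with compound, then 2 uM Z-FR-AMC added; kinetic AMC fluorescence, 60 s delta. Triton X-100 0.01%, pH 5.5.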
Papain inh – qHTS Assay for Inhibitors of Papain: Counterscreen for Cruzain Assay; 410 tested, 41% active; Potency, µM, for the others: max response, negative = inhibition, most hits filed as inhibitors; shares compounds with Cruzain Triton; purified papain, Z-FR-AMC fluorescence cleavage;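 note: 0% = no-compound wells and -100% = no-enzyme wells; nearly all actives have a fitted effect of over 35% in size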
Numbers without * were called inactive; ? = inconclusive; / = not tested or not shown. Calls come from the whole dose curve; as a rule, active = well fitted curve in the direction sought with a large enough effect; inconclusive = small, poorly fitted or top-dose-only effect, or another doubt; inactive = no such curve, though single readings can be large; an effect the other way counts as inactive or inconclusive. Potency is the fitted concentration of half-maximal effect.

SMILES	Cruzain noTriton	Cruzain Triton	Papain inh
COc1cc2c(cc1NC(=O)COC(=O)[C@@H](NC(=O)c1ccccc1F)C(C)C)oc1ccccc12	?	-10.4%	/
Cc1ccc2oc(C(=O)N(Cc3sccc3C)C3CCS(=O)(=O)C3)c(C)c2c1 (stereo not drawn)	8.2%	-9.8%	/
COc1cc(-c2nc3oc4ccccc4c(=O)c3c(=O)n2Cc2ccco2)cc(OC)c1OC	2.4%	-2.9%	/
CCN(CC)c1ccc(NC(=O)/C=C/c2cc(Br)ccc2OC)cc1	25.1µM*	-3.6%	/
CN1N/C(=C\c2ccccc2)N=C2C(=O)N(C)C(=O)N=C21	/	/	-9.8%
CC1(C)C[C@](C)(C(=O)c2ccccc2)C=C1c1ccccc1	2.1%	-0.4%	/
N#Cc1nc(NCCCCO)nc(Nc2ccccc2)n1	/	/	2.24µM*
COc1ccccc1CNC(=O)c1cc2c(s1)-c1ccccc1OC2	14.8%	1.3%	/
COc1cc(OC)cc(C(=O)NCC(=O)OCC(=O)C(C)(C)C)c1	3.9%	-6.5%	/
Cc1cc(S(=O)(=O)N2CCN(c3ncccn3)CC2)ccc1-n1cnnn1	-1.8%	-0.9%	/
c1ccc2c(c1)[nH]c1cnccc12	-14.9%	-9.7%	/
Cc1ccc(C(=O)C(OC(=O)CNS(=O)(=O)c2ccccc2)c2ccccc2)cc1 (stereo not drawn)	31.6µM*	?	/
CC(=O)c1c(N2CCCC2)[nH]c(-c2ccccc2)nc1=S	-6.4%	3.1%	/
CNc1oc(Cc2ccccc2)nc1S(=O)(=O)c1ccc(Cl)cc1	10µM*	10µM*	-11.6%
NC(=S)N/N=C/c1ccc(-c2ccc(Cl)c(Cl)c2)o1	0.631µM*	0.631µM*	6.31µM*
O=C(c1csnn1)N1CCC2(CCCN(C(c3ccccc3)c3ccccc3)C2)CC1	1.6%	-1.5%	/
CCOCCCn1c(=N)c(S(=O)(=O)c2ccc(C)cc2)cc2c(=O)n3ccccc3nc21	-8.3%	-7.3%	/
